Reference: PubChem BioAssay AID1159580 (chemical genetic matrix, 2015)
The whole screen tested about 5,500 compounds, of which about 2,000 (36%) were called active. Another 18% or so got no clear call; they are omitted. Cut-off read from the data, not from the text of the source: active = normalized growth mostly below about 0.91 (no sharp cut-off); inconclusive = no clear call, values can overlap the other calls; inactive = mostly above about 0.92. The list shows a part of the results.

Assay: chemical genetic growth profiling, strain panel (AID 1159580);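 note: tested at 20 µM; growth read once vehicle control cultures reached saturation at 30 °C; 1 = growth at the plate median or of vehicle wells; lower values mean less growth of the strain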
Conditions: S. cerevisiae deletion strains, growth OD

Measured: normalized growth

CCCCC/C=C\CC(O)/C=C/c1cccc(CC(O)CCCCO)n1 (centres undefined)
inactive: locus YAL013W, strain DEP1, active compounds read low 1.03 | locus YAL040C, strain CLN3, active compounds read low 0.995 | locus YCL061C, strain MRC1 (second series), active compounds read low 0.996 | locus YDR150W, strain NUM1, active compounds read low 1 | locus YDR363W, strain ESC2, active compounds read low 1.01 | locus YER002W, strain NOP16, active compounds read low 0.982 | locus YMR307W, strain GAS1, active compounds read low 1.01 | locus YNL153C, strain GIM3, active compounds read low 1 | locus YNL175C, strain NOP13, active compounds read low 0.985 | locus YNL197C, strain WHI3, active compounds read low 0.974 | locus YNL224C, strain SQS1, active compounds read low 0.975 | locus YNL322C, strain KRE1, active compounds read low 1.01 | locus YOR083W, strain WHI5 (second series), active compounds read low 0.991 | locus YPL241C, strain CIN2, active compounds read low 0.995
